From PubChem BioAssay come the findings set out here.

Records with an inconclusive call do not appear. Activity calls are given as the source filed them.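 How the source made its calls, unless noted: active means efflux inhibition above 0.42, the validation set average plus 4 SD; inconclusive means no clear call, values can overlap the other calls; inactive means the rest.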

A short description of assay [1]: yeast TOR pathway RPL19A-GFP modulators, primary screen, cell-based, S. cerevisiae, multiplex flow cytometry (AID 1862; in the data active means percent of DMSO control GFP below about 86%;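 further: lower values mimic rapamycin by blocking the RPL19A rise seen in DMSO cells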). Conditions: S. cerevisiae RPL19A-GFP strain, flow cytometry fluorescence, 3 h; at 10 µM; stronger effect = lower value. For orientation: In flow cytometry, cells or beads pass a laser one at a time.
Assay [2] in a line: modulators of MEP2-GFP levels in yeast, primary screen, S. cerevisiae, multiplex flow cytometry (AID 1867;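 active means GFP response, as percent of the DMSO control, above the screen-wide mean plus 3 SD, about 139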;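 further: median GFP channel fluorescence of barcode-gated MEP2-GFP cells measured by flow cytometry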). Conditions: S. cerevisiae MEP2-GFP strain, 3 h, at 10 µM, stronger effect = higher value, 100% means same as DMSO wells.
Assay [3] in a line: modulators of CIT2-GFP expression in yeast, primary screen, S. cerevisiae, GFP fusion, multiplex flow cytometry (AID 1870;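 active means percent response above a set limit, the screen-wide mean plus 3 SD, cut at about 130% in these data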;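 further: barcoded CIT2-GFP strain pooled with four other GFP strains with rapamycin as positive control; median GFP fluorescence per well over plate mean of DMSO wells so 100% = DMSO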). Conditions: 3 h, at 10 µM, stronger effect = higher value.
Assay [4] in a line: modulators of LAP4-GFP expression in yeast, primary screen, S. cerevisiae, multiplex flow cytometry (AID 1873;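 active means GFP signal, as percent of the solvent control, above the screen mean plus 3 SD, about 149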). Conditions: 3 h, at 10 µM, stronger effect = higher value.
The nature of assay [5]: modulators of AGP1-GFP expression in yeast TOR pathway, primary screen, cell-based, multiplex flow cytometry, S. cerevisiae (AID 1887;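 active means GFP signal above the screen-wide mean plus 3 SD, that is over about 124.5% of the solvent control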;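 further: AGP1-GFP fusion strain of S. cerevisiae within a five-strain barcoded multiplex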). Conditions: 3 h, at 10 µM, stronger effect = higher value.
Assay [6] can be described thus: inhibitors of CD8+ T cell-vesicle binding, pilot screen, LFA-1/ICAM-1 modulator project, MLPCN validation set, flow cytometry (AID 2523;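 active means response below a set limit, under 55% cells CD8-positive and vesicle-bound, and CD8 cells' 90th-percentile brightness under 279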;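 on vesicle binding response: mean PE anti-B7-1 fluorescence of CD8+ cells relative to row control; 100% = QL9-loaded vesicles with DMSO vehicle in the same plate row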). Conditions: 2C mouse CD8+ T cells, at 7 µM, stronger effect = lower value; double positive events: measured here: CD8+/vesicle+ event percentage.
Assay [7] has as its target Integrin beta-1 (Homo sapiens) + Integrin alpha-4 (Homo sapiens) (UniProt P13612+P05556). The experiment in a line: inhibition of HUTS-21 binding to VLA-4, pilot screen, VLA-4 allosteric modulator project, U937 cells, HUTS-21 mAb, flow cytometry, validation set (AID 2674;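 active means inhibition above 50%, about 3 SD of the validation set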;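 further: antibody binding induced by the VLA-4 ligand LDV present at three times its Kd; 0% = LDV ligand with antibody and no compound and 100% = antibody without LDV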). Conditions: HUTS-21 LIBS mAb binding, at 6.7 µM, stronger effect = higher value, binding induced by LDV ligand.

Assay [8] in a line: superoxide lowering in aged yeast cells, pilot screen, validation compound set (AID 2706;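 active means superoxide response below 65% of plate, a cut near 3 SD across the whole screen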;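 further: yeast exposed to compound for one week at 30 degrees C before staining; 100% = mean of all compound wells on the same plate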). Conditions: S. cerevisiae aging, superoxide DHE fluorescence; at 10 µM; stronger effect = lower value.
Assay [9] concerns the target Beta-adrenergic receptor kinase 1 (Homo sapiens) (UniProt P25098). The experiment in a line: GRK2 binders displacing RNA aptamer, biochemical, validation, human GRK2, bead flow cytometry (AID 488806;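 active means aptamer binding inhibition above 30%, about 3 SD of noise from non-fluorescent compounds; inactive means inhibition at or below 30%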). Conditions: bead-bound GRK2, FAM-aptamer displacement, at 10 µM, stronger effect = higher value.
For assay [10], the target named is Beta-2 adrenergic receptor (Homo sapiens) (UniProt P07550). The experiment in a line: beta2AR agonists driving receptor internalization, pilot screen, cell-based, FAP fluorogen, flow cytometry, validation set (AID 504459;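 active means percent response above 42, roughly 3 SD of non-fluorescent test compounds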;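 further: agonist-driven loss of surface beta2AR via internalization measured by FAP dye flow cytometry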). Conditions: Am2.2-beta2AR cells, FAP surface receptor flow cytometry; at 10 µM; stronger effect = higher value.
For assay [11], the target named is AP-2 complex subunit beta (Homo sapiens) (UniProt P63010). The assay can be described thus: inhibitors of arrestin peptide binding to AP2, pilot screen, biochemical, validation set, GST-AP2 beads, flow cytometry (AID 504541;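 active means inhibition above 54%, about 3 SD of non-fluorescent compounds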;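 further: AP2 carries R879A mutation and is captured from E. coli lysate; bead-bound FITC arrestin peptide fluorescence measuring arrestin peptide binding to AP2; 0% = DMSO wells and 100% = excess unlabeled arrestin peptide control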). Conditions: FITC arrestin peptide, at 10 µM, stronger effect = higher value, AP2 beta2 appendage fragment, R879A mutant.
Assay [12] can be described thus: yeast V-ATPase proton transport modulators, S. cerevisiae, pHLuorin, HTS validation (AID 504600; in the data active means response above about 15%;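 further: plate controls were DMSO for no effect and reference compound for full effect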). Conditions: S. cerevisiae pHLuorin cytosolic pH, at 10 µM, stronger effect = higher value.
Assay [13] concerns anti-desmoglein-3 scFv antibody binding to human DSG3. The assay can be described thus: inhibitors of anti-DSG3 scFv binding to DSG3, pilot screen, biochemical, validation compound set, bead-based, flow cytometry (AID 588368;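 active means binding below the plate cutoff, the plate median minus 3 SD, with a reading above zero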;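 further: signal is the median channel fluorescence of bead-bound GFP antibody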). Conditions: Protein G beads, DSG3-Fc, scFv-GFP binding, at 10 µM, stronger effect = lower value.
The nature of assay [14]: inhibitors of fungal efflux pumps CDR1, CDR2, MDR1, pilot screen, validation compound set, multiplex, phenotypic (AID 588506).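 Further: Nile Red retained in cells so higher fluorescence means more efflux inhibition; 0 = negative control wells and 1 = enniatin B 25 µM full block.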 Conditions: S. cerevisiae pump-expressing triplex, Nile Red efflux flow cytometry; at 10 µM; stronger effect = higher value; the pumps come from Candida albicans.
In assay [15] the target is ATP-binding cassette sub-family B member 6 (Homo sapiens) (UniProt Q9NP58). The experiment in a line: ABCB6 transporter inhibitors, pilot screen, K562-ABCB6 cells, flow cytometry, validation set (AID 588550;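 active means inhibition above the screen-wide mean plus 3 SD, about 51%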;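 further: 0% = DMSO wells and 100% = benzethonium chloride 70 µM positive control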). Conditions: K562-ABCB6 porphyrin accumulation, 1 h, at 10 µM, stronger effect = higher value.
Assay [16] is described as follows: promoters of myeloid differentiation in arrested cells, primary screen, cell-based, GFP/MAC1 double positive, flow cytometry, validation set (AID 588685;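 active means differentiation response of at least 50%, scaled between solvent and reference control, from cells with both markers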;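 further: compound exposure lasts four days before antibody staining and flow analysis; 0% = DMSO wells and 100% = 5 µM fulvestrant positive control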). Conditions: ER-HoxA9 marrow cells, stronger effect = higher value, normalized: vehicle 0, fulvestrant 100.

Sequence of Beta-adrenergic receptor kinase 1 (Homo sapiens) (P25098 whole entry, looked up): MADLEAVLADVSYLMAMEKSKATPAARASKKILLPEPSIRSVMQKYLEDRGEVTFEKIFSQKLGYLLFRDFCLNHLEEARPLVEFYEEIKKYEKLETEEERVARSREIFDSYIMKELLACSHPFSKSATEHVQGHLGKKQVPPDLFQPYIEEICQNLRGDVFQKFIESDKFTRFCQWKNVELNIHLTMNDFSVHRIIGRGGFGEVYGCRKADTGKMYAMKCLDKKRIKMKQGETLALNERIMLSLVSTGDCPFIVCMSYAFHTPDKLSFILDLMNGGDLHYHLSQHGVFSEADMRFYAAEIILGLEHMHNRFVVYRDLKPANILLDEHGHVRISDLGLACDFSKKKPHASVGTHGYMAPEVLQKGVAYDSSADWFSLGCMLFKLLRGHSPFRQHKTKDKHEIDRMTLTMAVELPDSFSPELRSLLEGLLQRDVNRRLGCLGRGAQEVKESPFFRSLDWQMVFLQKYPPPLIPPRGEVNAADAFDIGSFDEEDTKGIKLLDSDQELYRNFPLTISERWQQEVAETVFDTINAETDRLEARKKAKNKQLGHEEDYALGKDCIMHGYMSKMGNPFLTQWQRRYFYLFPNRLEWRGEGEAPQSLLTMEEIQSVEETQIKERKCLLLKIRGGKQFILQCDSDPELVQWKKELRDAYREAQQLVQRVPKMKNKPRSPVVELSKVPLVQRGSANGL
Sequence of ATP-binding cassette sub-family B member 6 (Homo sapiens) (Q9NP58 whole entry, looked up): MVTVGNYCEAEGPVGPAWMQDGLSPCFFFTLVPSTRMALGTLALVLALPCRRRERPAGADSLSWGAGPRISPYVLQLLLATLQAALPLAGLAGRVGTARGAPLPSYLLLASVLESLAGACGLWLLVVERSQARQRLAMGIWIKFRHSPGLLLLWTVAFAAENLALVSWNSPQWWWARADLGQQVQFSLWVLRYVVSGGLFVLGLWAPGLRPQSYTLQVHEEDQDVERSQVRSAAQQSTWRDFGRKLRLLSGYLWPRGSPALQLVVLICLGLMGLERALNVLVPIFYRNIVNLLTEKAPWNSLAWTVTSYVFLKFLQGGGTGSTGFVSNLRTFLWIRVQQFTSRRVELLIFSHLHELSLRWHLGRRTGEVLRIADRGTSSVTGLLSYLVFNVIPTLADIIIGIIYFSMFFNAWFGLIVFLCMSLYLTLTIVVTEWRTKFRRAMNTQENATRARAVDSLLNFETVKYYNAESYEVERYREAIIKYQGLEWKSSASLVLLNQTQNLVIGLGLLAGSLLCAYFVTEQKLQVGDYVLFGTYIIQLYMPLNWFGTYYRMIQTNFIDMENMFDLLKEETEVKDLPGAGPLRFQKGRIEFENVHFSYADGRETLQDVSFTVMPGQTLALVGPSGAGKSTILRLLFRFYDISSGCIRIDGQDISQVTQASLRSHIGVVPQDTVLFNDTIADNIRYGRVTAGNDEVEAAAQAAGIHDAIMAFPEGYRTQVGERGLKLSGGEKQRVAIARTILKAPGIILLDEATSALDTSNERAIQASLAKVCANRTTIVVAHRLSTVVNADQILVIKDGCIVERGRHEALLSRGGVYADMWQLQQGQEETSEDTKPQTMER
Sequence of Beta-2 adrenergic receptor (Homo sapiens) (P07550 whole entry, looked up): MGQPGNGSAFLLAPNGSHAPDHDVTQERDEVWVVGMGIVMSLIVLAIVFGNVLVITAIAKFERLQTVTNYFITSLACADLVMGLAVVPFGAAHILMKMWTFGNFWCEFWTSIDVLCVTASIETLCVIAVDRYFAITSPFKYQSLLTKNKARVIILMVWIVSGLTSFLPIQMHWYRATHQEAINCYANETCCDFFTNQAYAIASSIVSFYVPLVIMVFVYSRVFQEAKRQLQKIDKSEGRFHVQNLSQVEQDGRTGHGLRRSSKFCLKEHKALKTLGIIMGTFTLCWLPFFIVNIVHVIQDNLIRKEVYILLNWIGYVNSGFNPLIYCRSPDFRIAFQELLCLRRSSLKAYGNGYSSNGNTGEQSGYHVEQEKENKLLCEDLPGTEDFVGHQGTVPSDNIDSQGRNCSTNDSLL
Sequence of Integrin beta-1 (Homo sapiens) + Integrin alpha-4 (Homo sapiens) (P05556 whole entry, looked up): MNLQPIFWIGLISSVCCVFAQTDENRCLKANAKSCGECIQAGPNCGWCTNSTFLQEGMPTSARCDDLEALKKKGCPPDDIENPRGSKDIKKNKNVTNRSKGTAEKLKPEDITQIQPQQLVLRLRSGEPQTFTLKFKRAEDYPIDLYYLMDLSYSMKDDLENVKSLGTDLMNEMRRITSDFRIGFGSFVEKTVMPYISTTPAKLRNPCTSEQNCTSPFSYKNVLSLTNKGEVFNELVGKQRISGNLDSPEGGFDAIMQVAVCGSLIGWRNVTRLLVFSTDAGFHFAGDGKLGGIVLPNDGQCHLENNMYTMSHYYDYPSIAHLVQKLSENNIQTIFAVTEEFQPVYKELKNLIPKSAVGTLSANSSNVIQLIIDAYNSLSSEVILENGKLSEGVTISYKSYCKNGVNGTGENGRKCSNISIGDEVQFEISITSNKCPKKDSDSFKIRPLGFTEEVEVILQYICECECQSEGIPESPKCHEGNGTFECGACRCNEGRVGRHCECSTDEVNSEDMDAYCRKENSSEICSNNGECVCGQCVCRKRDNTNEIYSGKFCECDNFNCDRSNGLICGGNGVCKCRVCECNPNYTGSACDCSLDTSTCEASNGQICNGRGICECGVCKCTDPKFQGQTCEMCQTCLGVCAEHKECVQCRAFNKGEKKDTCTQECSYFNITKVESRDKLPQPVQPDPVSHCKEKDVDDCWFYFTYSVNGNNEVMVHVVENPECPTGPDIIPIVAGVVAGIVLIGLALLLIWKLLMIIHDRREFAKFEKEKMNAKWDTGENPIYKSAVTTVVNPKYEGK
Sequence of Integrin beta-1 (Homo sapiens) + Integrin alpha-4 (Homo sapiens) (P13612 whole entry, looked up): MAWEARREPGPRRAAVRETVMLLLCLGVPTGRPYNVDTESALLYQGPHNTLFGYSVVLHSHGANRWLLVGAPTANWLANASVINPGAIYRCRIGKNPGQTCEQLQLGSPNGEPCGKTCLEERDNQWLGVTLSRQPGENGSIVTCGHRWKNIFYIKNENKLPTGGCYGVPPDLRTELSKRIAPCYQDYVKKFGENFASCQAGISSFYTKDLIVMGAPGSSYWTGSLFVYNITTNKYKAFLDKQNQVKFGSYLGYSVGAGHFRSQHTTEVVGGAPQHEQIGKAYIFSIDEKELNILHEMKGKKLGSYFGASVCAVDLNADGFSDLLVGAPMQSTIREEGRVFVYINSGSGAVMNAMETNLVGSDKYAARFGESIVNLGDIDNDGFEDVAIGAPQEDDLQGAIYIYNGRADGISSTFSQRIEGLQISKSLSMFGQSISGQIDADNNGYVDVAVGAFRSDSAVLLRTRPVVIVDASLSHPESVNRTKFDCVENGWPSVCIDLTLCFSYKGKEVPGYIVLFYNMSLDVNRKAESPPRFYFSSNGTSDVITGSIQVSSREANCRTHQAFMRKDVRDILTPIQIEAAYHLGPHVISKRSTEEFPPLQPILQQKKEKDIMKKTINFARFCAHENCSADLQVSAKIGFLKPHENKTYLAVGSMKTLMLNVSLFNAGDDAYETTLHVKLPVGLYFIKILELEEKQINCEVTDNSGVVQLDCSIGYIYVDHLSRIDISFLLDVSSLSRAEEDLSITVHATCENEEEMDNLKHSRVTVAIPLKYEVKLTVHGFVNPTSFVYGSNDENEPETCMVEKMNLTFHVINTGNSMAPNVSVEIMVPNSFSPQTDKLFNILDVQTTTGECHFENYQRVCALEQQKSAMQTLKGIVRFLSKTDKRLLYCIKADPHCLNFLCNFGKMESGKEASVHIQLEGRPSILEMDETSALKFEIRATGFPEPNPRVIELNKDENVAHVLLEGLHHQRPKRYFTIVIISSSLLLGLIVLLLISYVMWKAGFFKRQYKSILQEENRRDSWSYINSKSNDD
Sequence of AP-2 complex subunit beta (Homo sapiens) (P63010 whole entry, looked up, the tested form may be a part, one chain of several): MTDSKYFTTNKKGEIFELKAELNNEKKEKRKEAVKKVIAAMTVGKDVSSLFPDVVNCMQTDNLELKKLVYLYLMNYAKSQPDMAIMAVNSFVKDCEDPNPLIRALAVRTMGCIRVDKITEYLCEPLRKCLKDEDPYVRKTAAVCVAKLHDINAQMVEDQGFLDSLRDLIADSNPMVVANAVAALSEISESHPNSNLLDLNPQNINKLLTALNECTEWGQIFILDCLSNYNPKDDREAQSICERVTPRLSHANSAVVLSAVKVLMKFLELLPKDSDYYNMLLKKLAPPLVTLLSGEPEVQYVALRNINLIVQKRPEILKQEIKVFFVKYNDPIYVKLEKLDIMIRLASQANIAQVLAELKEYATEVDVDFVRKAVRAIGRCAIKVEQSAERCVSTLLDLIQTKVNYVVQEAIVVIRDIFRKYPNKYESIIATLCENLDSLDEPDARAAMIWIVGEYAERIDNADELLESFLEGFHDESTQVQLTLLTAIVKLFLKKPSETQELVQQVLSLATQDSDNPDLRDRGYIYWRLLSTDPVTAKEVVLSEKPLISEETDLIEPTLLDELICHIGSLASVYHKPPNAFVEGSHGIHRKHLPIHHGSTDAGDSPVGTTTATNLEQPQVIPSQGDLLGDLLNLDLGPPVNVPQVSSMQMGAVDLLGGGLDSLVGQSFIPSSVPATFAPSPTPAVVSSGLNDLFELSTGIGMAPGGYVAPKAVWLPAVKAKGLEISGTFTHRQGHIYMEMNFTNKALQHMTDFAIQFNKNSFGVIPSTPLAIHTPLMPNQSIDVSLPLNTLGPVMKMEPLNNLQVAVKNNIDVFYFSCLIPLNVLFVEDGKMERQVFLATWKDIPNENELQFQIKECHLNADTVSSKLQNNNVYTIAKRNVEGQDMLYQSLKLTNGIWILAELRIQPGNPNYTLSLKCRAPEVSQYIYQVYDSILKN

Turning to `CCCC(=O)Nc1ccccc1NC(C)=O`, in assay [1], the percent of DMSO control GFP was 101% (inactive). Also, the GFP response vs DMSO in [2] is 102% (inactive); in assay [4], 99.1% (inactive). In assay [3], the percent response of DMSO control was 108% (inactive). The GFP response, % of DMSO in [5] was 104% (inactive). In assay [6], this molecule returned a double positive events of 65.9%. Moreover, the vesicle binding response in [6] was 170% (inactive). The inhibition was -9.13% (inactive) in assay [7], -1.46% (inactive) in assay [11] and 0% (inactive) in [15]. Further, the superoxide response (% of plate) in assay [8] is 111% (inactive). In addition, the aptamer binding inhibition in [9] is 1% (inactive). The results for the response in [10] and in assay [12] were 5.03% (inactive) and 0.04% (inactive), respectively. The binding (% of control) in [13] is 95.1% (inactive). Besides, the efflux inhibition (fraction of control) in assay [14] was 1.13 (active). Further, the differentiation response in assay [16] was -1.65% (inactive).
`CC1(C)C(C=C(Cl)Cl)C1C(=O)N1CCN(Cc2ccccc2)CC1` (stereo unspecified): in [1], the percent of DMSO control GFP is 103% (inactive). Besides, the GFP response vs DMSO was 99.3% (inactive) in [2] and 89.4% (inactive) in [4]. The percent response of DMSO control in assay [3] is 104% (inactive). In addition, the GFP response, % of DMSO in assay [5] was 103% (inactive). In assay [6], this molecule displayed a double positive events of 66.3%. Moreover, in assay [6], the vesicle binding response was 329% (inactive). Further, the inhibition in [7] is -6.68% (inactive); in [11], 5.16% (inactive); in [15], 13% (inactive). The superoxide response (% of plate) in assay [8] was 102% (inactive). Further, the aptamer binding inhibition in assay [9] is 3% (inactive). The response in assay [10] is -1.88% (inactive); in assay [12], -5.4% (inactive). For the same molecule, the binding (% of control) in assay [13] is 93.5% (inactive). The efflux inhibition (fraction of control) in [14] was -0.01 (inactive). Also, the differentiation response in assay [16] was -9.53% (inactive).
As for `CCC(C(=O)OCCN(CC)CC)c1ccccc1` (stereo unspecified), the percent of DMSO control GFP in [1] is 101% (inactive). The GFP response vs DMSO is 101% (inactive) in [2] and 85.9% (inactive) in assay [4]. Further, in assay [3], the percent response of DMSO control is 98.2% (inactive). The GFP response, % of DMSO in [5] is 99.1% (inactive). The double positive events in [6] is 57.2%. The vesicle binding response in assay [6] is 33.7% (inactive). Also, the inhibition was 2.55% (inactive) in assay [7], 19.7% (inactive) in [11] and 6% (inactive) in [15]. The superoxide response (% of plate) in assay [8] was 97.2% (inactive). Besides, the aptamer binding inhibition in assay [9] was 5% (inactive). Besides, the response was 8.98% (inactive) in [10] and -2.47% (inactive) in assay [12]. The binding (% of control) in assay [13] is 98.8% (inactive). For the same molecule, in [14], the efflux inhibition (fraction of control) was 0.26 (inactive). For the same molecule, in assay [16], the differentiation response was 14.9% (inactive).
In the case of `CCN(CC)CC#CCOC(=O)C(O)(c1ccccc1)C1CCCCC1` (stereo unspecified), the percent of DMSO control GFP in [1] was 91.1% (inactive). Further, the GFP response vs DMSO in assay [2] is 132% (inactive); in [4], 83.1% (inactive). Further, the percent response of DMSO control in assay [3] was 110% (inactive). In [5], the GFP response, % of DMSO was 91.2% (inactive). The double positive events in [6] amounted to 62.3%. For the same molecule, in assay [6], the vesicle binding response is 181% (inactive). Moreover, the inhibition in assay [7] was 10.3% (inactive); in assay [11] it was -2.84% (inactive); in assay [15], 8% (inactive). The superoxide response (% of plate) in assay [8] is 112% (inactive). For the same molecule, the aptamer binding inhibition in assay [9] is 4% (inactive). For the same molecule, the response was 14.8% (inactive) in assay [10] and -0.18% (inactive) in assay [12]. Moreover, the binding (% of control) in assay [13] was 104% (inactive). Further, in assay [14], the efflux inhibition (fraction of control) is 0.3 (inactive). Further, the differentiation response in [16] is -1.64% (inactive).
As to `O=C(O)c1ccc(OCCn2ccnc2)cc1`, the percent of DMSO control GFP in [1] is 103% (inactive). Moreover, the GFP response vs DMSO in [2] is 95.6% (inactive); in assay [4], 93.7% (inactive). For the same molecule, the percent response of DMSO control in [3] is 106% (inactive). In addition, the GFP response, % of DMSO in assay [5] is 112% (inactive). In [6], this molecule came in with a double positive events of 66.1%. Moreover, the vesicle binding response in assay [6] was 173% (inactive). Further, the inhibition in assay [7] was 9.63% (inactive); in assay [11], -0.39% (inactive); in assay [15] it was 16% (inactive). Further, in [8], the superoxide response (% of plate) is 91.6% (inactive). In [9], the aptamer binding inhibition was -2% (inactive). Besides, the figures for the response in [10] and in [12] were -0.04% (inactive) and 2.25% (inactive), respectively. In addition, the binding (% of control) in assay [13] is 101% (inactive). Also, the efflux inhibition (fraction of control) in assay [14] was 0.36 (inactive). Besides, in assay [16], the differentiation response is 2.74% (inactive).
Take `O=C(CCC1CCCN(C(=O)c2ccsc2)C1)NCc1ccc(F)c(F)c1` (stereo unspecified): in [1], the percent of DMSO control GFP is 99% (inactive). Further, the GFP response vs DMSO in assay [2] and in assay [4] was 103% (inactive) throughout. Also, the percent response of DMSO control in assay [3] was 94.2% (inactive). For the same molecule, the GFP response, % of DMSO in [5] is 98.9% (inactive). For the same molecule, the double positive events in [6] came to 62.4%. The vesicle binding response in assay [6] is 183% (inactive). The inhibition was -9.79% (inactive) in assay [7], -6.99% (inactive) in assay [11] and -8% (inactive) in assay [15]. In addition, the superoxide response (% of plate) in assay [8] is 102% (inactive). The aptamer binding inhibition in [9] is -2% (inactive). The response is -9.44% (inactive) in assay [10] and 1.61% (inactive) in assay [12]. Further, the binding (% of control) in assay [13] is 104% (inactive). In assay [14], the efflux inhibition (fraction of control) is 0.08 (inactive). In assay [16], the differentiation response is 8.06% (inactive).
Consider `CN(C)[C@@H]1C(=O)C(C(N)=O)=C(O)[C@@]2(O)C(=O)C3=C(O)c4c(O)ccc(Cl)c4[C@@H](O)[C@H]3C[C@@H]12`, for which, in assay [1], the percent of DMSO control GFP was 104% (inactive). Also, the GFP response vs DMSO was 105% (inactive) in assay [2] and 104% (inactive) in assay [4]. The percent response of DMSO control in assay [3] was 98.3% (inactive). Moreover, in assay [5], the GFP response, % of DMSO was 109% (inactive). Also, the double positive events in assay [6] worked out at 59.2%. The vesicle binding response in assay [6] was 122% (inactive). The inhibition was -7.93% (inactive) in [7], 10.7% (inactive) in [11] and -10% (inactive) in [15]. The superoxide response (% of plate) in assay [8] was 96% (inactive). Besides, the aptamer binding inhibition in assay [9] is 10% (inactive). The response is -15.7% (inactive) in [10] and -7.23% (inactive) in assay [12]. For the same molecule, the binding (% of control) in assay [13] is 101% (inactive). Besides, the efflux inhibition (fraction of control) in [14] is -0.17 (inactive). Also, in [16], the differentiation response was 8.8% (inactive).
In the case of `COCCN(CCOC)Cc1c(C)[nH]c2c(C)c(C)ccc2c1=O`, the percent of DMSO control GFP in assay [1] was 103% (inactive). In addition, the GFP response vs DMSO in assay [2] was 108% (inactive); in [4], 93.7% (inactive). Moreover, the percent response of DMSO control in assay [3] was 97.6% (inactive). For the same molecule, in [5], the GFP response, % of DMSO is 102% (inactive). Further, the double positive events in assay [6] was found to be 63.2%. Also, the vesicle binding response in assay [6] is 132% (inactive). Further, the inhibition in [7] is -2.43% (inactive); in assay [11], -8.42% (inactive); in assay [15], -9% (inactive). For the same molecule, the superoxide response (% of plate) in [8] is 99.3% (inactive). Moreover, in assay [9], the aptamer binding inhibition is 0% (inactive). For the same molecule, the response in assay [10] was 4.86% (inactive); in assay [12], 5.64% (inactive). For the same molecule, in [13], the binding (% of control) is 105% (inactive). Besides, the efflux inhibition (fraction of control) in [14] is -0.29 (inactive). For the same molecule, the differentiation response in assay [16] was -10.4% (inactive).

The inhibition is the relative decrease from the control value, in per cent.
